Experimental findings from the supplement of paper PMC10681739 are described below.

For the experiment, the target named is T1, ETS1 (UniProt P14921).
T1 sequence: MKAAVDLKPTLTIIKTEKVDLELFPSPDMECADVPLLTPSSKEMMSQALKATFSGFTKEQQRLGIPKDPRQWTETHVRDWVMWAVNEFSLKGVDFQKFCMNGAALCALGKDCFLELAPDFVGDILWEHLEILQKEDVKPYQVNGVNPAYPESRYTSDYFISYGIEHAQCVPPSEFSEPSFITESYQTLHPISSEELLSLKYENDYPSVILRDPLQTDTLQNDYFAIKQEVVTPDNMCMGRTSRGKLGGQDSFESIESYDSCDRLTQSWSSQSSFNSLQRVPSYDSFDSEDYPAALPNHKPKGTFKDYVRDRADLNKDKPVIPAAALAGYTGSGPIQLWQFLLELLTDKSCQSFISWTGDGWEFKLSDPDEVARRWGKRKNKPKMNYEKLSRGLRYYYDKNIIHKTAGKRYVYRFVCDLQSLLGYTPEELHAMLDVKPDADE
Nature of the experiment: ETS1 binding intensity (PBM fluorescence), ETS1 alone (arbitrary fluorescence units); higher = stronger binding. To be noted: ETS1 concentration 1 nM; RUNX1 concentration 0 nM. As to the method:
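Cooperative genomic-context PBM: 36-bp genomic probes with neighbouring ETS1 and RUNX1 sites, double-stranded on Agilent 4x180k arrays. Full-length recombinant human ETS1 (1 nM) was incubated alone or with RUNX1 (25 nM) and detected with anti-ETS1 antibody plus Alexa488 secondary. Value is the median fluorescence intensity over 4 replicate spots; the ETS1+RUNX1 data were normalised to the ETS1-only data using probes without RUNX1 sites. The 36-bp variable region sits on the array probe with constant linker/primer flanks that are not printed.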
The sequence CAGTCAAGAGGAAATTATAAACCACTGCCTCTTTGA had an ETS1 binding intensity of 599. The value for GATGAAAGAGGAAGTTCTCAAACCACCTTGCCAGTG was 1170; that for ATGGCGAAGCAGGATGCCCTCAACCCACATACGGCA was 638.

As for CTGTCCGCGACATCCGGGACCTGCGGGACCGCCGAT, the ETS1 binding intensity came to 1250. The sequence TGGAAGAGGGCAGGAAGTGTTGTGGTCACTCCCACC gave an ETS1 binding intensity of 4450. The value for GACACCCCACACCGGAAACCTCAGACAGTCCTCAGC was 4120; that for ACTCACTTCCGTTTAGCTTATCAACCACCAAGAGAC was 1020; that for GGGGAAAGGAAGAGGAAACCGCGAGTGCAAAGGCCC was 679. GGGGAAGAGGAAGCTGTGTCCGCGGTGCAAGGGGTT came in with an ETS1 binding intensity of 533. On to GCTCCTCCCGGATATAAAGCCCCAAACCACGCCACT, for which the ETS1 binding intensity came out at 724. The sequence AAGCCCTAGAGGAAATTAGTACGTAACCACCTTCTG came in with an ETS1 binding intensity of 540. ATACCGGCGCATCCGGATTTTGAAGCCGCAGTGGAC yielded an ETS1 binding intensity of 728.

GCCATGGCCACTTCCTGCTTGTAACCACAGCCCAGA: the ETS1 binding intensity amounted to 4430.

AGGGCGCCGCTTCCGGGAGCCCGCAAGCGGCCTCCG gave an ETS1 binding intensity of 606.

GTTTCATGTTAAGTAGGATGTGGTCAGTTAGCTTCG displayed an ETS1 binding intensity of 851. As for GTGGCTTCCTGCCATTGACAATTGCGGGATGGCTTT, the ETS1 binding intensity came out at 529. With CACCCAAGGATATGCTTTTTTTTGGCAAGCCACATC, the ETS1 binding intensity is 430.

As for GCCAGGGCAGGAAGTTGCTAACCGCCCCAGAGCAGG, the ETS1 binding intensity came to 2840. As for CTTTTTGATTTCCTCAAGCATCCCACAAATACACAG, the ETS1 binding intensity was found to be 539.

As to TGGGCAGGAAGTGGTATCTGATTGTGGTTTTGATTT, the ETS1 binding intensity came out at 3960. In the case of GCGCGGGCAACTTCCGGTGTGGGTGACGAGTGGTGG, the ETS1 binding intensity was 10900. The same measure for GTCCCCGACTTCCGCTCTCGGTTGGTGGTTGGCTTT: 2370; for AGCGTTGTCTTCCGGCCTCAACCACTCAGCGACCGG: 14400. Turning to ACGTACGGGATGTGGGAGGTTTGTTTTGACCACACC, the ETS1 binding intensity turned out to be 492. The sequence CCTGACTCTGGGTTTCCTCCCAGCCACAGACACCTG displayed an ETS1 binding intensity of 459.

Sequence GCGCCCCGTCCTTCCGCAGCCCAACCGCCTCTTCCC registered an ETS1 binding intensity of 476. Take CCCTTCGCTTCCGCTCCGCGTTCCCACAATGCAGTG: the ETS1 binding intensity came out at 884. AAGGGAGCCGCCCGGAAACCGCGCGGCAAAGATGCC: the ETS1 binding intensity was 1560.

As for GTTGGGCTTTGAGGATGTGGGTTCTAGAAGTTTACA, the ETS1 binding intensity was 928.

TCCAGCCCCACCGGAAGTGGATGTGGTTAATCTAGT had an ETS1 binding intensity of 28800. Turning to GCAGGACTCCAGGAAGCCCGCGCAGCCGCAAAAAGC, the ETS1 binding intensity was 597. Sequence TCTCTTCCGTTCTCTGGTAGCTTTGTGGTAGCTTTG yielded an ETS1 binding intensity of 369. Take CCTGTTCCGGGCTCCGTACACCCAGGCCCGCAGCTG: the ETS1 binding intensity is 550.

The sequence GTTCTCCACATCCTGTTCCGTAGCTGTGGTGCACCG yielded an ETS1 binding intensity of 1600.

The sequence AGCGGATTCCGGACATAACAATCTACAGCGGTCTTA yielded an ETS1 binding intensity of 444. AACAGGCAAAGGACAGGATGTGGTGAGCGTCGGCCC: the ETS1 binding intensity is 4150. GAGAATGAAGAGGAAATGTGGGGACAGACAGAACTG had an ETS1 binding intensity of 1060. Take GGGAACTCACACCGGAAACCACAGAACCAAGAGTGG: the ETS1 binding intensity was 7140.

For the sequence GTTCTCAGCTTCCTGTTCACAGAGAAACCTCAGACA, the ETS1 binding intensity turned out to be 1370. The same measure for CAGATTCGTGTTTCCGTGCCCGCAGCTCCGTCAGCT: 467.
